Compound activity: PubChem, Fisher Drug Discovery Resource Center
This excerpt belongs to a sample that is enriched for hits.
mcGAS MS inh = inhibitors of mouse cGAS; Q8C6L5; recombinant mouse cGAS, cGAMP by RapidFire MS; inhibition, % at 12.5 µM; 0.18% of 130,000 active; AID 1259397;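 active means inhibition of cGAS enzyme activity at or above 60%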;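 further: enzyme stimulated by 45 bp dsDNA with ATP and GTP substrates; cGAMP share of summed cGAMP plus half ATP and half GTP signals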
Target sequence (Q8C6L5 whole entry, looked up): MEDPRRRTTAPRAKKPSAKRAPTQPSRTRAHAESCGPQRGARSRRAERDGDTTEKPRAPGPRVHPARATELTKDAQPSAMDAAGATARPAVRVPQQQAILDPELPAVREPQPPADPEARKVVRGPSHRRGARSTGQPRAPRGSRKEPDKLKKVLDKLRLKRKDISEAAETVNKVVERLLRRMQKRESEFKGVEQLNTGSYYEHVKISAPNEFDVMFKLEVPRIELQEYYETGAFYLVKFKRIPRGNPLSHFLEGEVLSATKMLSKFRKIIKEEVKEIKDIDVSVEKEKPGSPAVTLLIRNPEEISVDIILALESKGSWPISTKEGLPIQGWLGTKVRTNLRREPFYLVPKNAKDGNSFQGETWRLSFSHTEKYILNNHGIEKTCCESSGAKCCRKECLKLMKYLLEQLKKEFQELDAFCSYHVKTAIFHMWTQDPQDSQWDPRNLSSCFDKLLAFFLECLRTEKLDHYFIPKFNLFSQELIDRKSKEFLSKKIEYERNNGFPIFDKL
Large screens that a line does not name were inactive; ! = not active in a repeat.

O=S1(=O)c2cccc3cccc(c23)N1Cc1cccc2ccccc12	none
COc1cc(-c2ccc(NN=C3C=Cc4c(S(=O)(=O)O)cc(S(=O)(=O)O)c(N)c4C3=O)c(OC)c2)ccc1NN=C1C=Cc2c(S(=O)(=O)O)cc(S(=O)(=O)O)c(N)c2C1=O	mcGAS MS inh 98
CC1ON=C(c2ccco2)N(C/C=C/c2ccccc2)C1=O (configuration not stated)	none
C[n+]1cc2c3c(ccc2c2ccc4cc5c(cc4c21)OCO5)OCO3	mcGAS MS inh 85.4!
C=CCn1cc(CN2CCn3nc(-c4nc5ccccc5n4C)cc3C2)c(C)n1	mcGAS MS inh 79
COc1coc(C(=O)Nc2nc3ccccc3s2)cc1=O	none
CCOC(=O)c1c[nH]cc(C)c1=O	none
OCc1cc(O)c2c(O)c3c(O)cccc3c(O[C@@H]3O[C@H](CO)[C@H](O)[C@@H](O)[C@H]3O)c2c1	none
O=c1[nH]c2c(-c3nc4ccccc4s3)c(O)cn2c2sc3c(c12)CCCC3	none
O=C1C(=Cc2ccc(-c3ccccc3)cc2)CS(=O)(=O)c2ccc(F)cc21	none
COC(=O)CSC1=NS(=O)(=O)c2ccccc2N1	none
CCOCCCn1c(C)cn2c3c(=O)n(Cc4ccccc4)c(=O)n(C)c3nc12	none
CCOC(=O)c1[nH]nc2c1C(=O)N(CC)C2=O	mcGAS MS inh 62
O=C(CN1c2cccc3cccc(c23)S1(=O)=O)c1c[nH]c2ccccc12	mcGAS MS inh 87
O=c1oc2ccccc2n1CCN1c2cccc3cccc(c23)S1(=O)=O	none
O=C(C[n+]1ccc(NC(=O)c2ccccc2)c2ccccc21)c1ccccc1	mcGAS MS inh 64
CC(C)(C)n1cccc(/C=N\NC(N)=S)c1=S	mcGAS MS inh 72
CCOC(=O)c1cc(Cl)nc(Cl)c1C	none
O=C(Cc1csc(-n2cccc2)n1)Nc1ccc(F)c(F)c1	none
CCOC(=O)c1[nH]nc2c1CC/C2=C\c1ccccc1	none
N#Cc1ccc(/C=C2\CS(=O)(=O)c3c(F)cccc3C2=O)cc1	mcGAS MS inh 63.1
N#Cc1nnc2ccccc2c1N1CCC(NC2CC2)CC1	none
O=c1c(O)c(-c2ccc(O)c(O)c2)oc2c(O[C@@H]3O[C@H](CO)[C@H](O)[C@@H](O)[C@H]3O)c(O)cc(O)c12	none
Cc1ccc(C(C)NC(=O)c2ccccc2S(=O)(=O)C(C)C)o1 (configuration not stated)	none
CC1ON=C(c2ccco2)N(Cc2ccc(S(C)(=O)=O)cc2)C1=O (configuration not stated)	mcGAS MS inh 66.5
O[C@@H]1CN(c2nccc(C3CCCC3)n2)CC[C@H]1N1CCOCC1	none
CC(=O)NCCNC(=O)c1nnc2n1CCN(Cc1ccc(Cl)c(F)c1)C2	none
CC(C)=NNc1nc(Cl)c(C#N)c(Cl)c1Cl	mcGAS MS inh 75
COc1ncccc1NC(=O)NC1(c2ccc(Cl)cc2)CCC1	none
COc1ccc(-c2nccc(N3CCCC(O)C3)n2)cc1C (configuration not stated)	none
CCN1CCN(S(=O)(=O)N2CCOC3(CNCCOC3)C2)CC1 (configuration not stated)	none
C=CCn1cc(CN2CCN(Cc3ccc4c(c3)OCO4)C(=O)C2)c(C)n1	none
O=C(NC1(c2ccc(F)cc2)CCCC1)c1cccs1	none
CCC(C(=O)N1CCn2c(C(N)=O)cnc2C1)n1cccn1 (configuration not stated)	none
COc1cc(S(=O)(=O)Nc2ccc(Cl)cc2)ccc1NC(=O)CC(C)(C)C	none
CCCCN1N=C(c2ccc(Cl)cc2)Cn2c1nc1c2c(=O)n(C)c(=O)n1C	none
COc1ccc(Cl)cc1CN1C(=O)CON=C1c1ncccc1C	none
C/C(=N/Nc1nc(Cl)c(C#N)c(Cl)c1Cl)c1ccc(N)cc1	none
CC1CN(Cc2nc3ccccc3c3ccccc23)CC(C)O1 (configuration not stated)	none
Cc1cc(Br)ccc1NC(=O)CN(C)C(=O)CCn1c(=O)oc2ccccc21	none
COc1ccc(OC)c(CNCc2c(C)nc3ccccn23)c1	none
CN(C)S(=O)(=O)N1CCCC(CNC(=O)c2cccc(C(F)(F)F)c2)C1 (configuration not stated)	none
CC1Cc2cc(C(=O)NCc3cnn4ccccc34)ccc2O1 (configuration not stated)	none
O=C(O)c1csc(-c2ccc(Cl)cc2Cl)n1	none
CCC1CCCCN1C(=O)C(C)OC(=O)c1ccc(-c2ccc(O)cc2)cc1 (configuration not stated)	none
COc1ccc(C2c3sc(=O)[nH]c3SCC2C=NNC(N)=S)cc1 (configuration not stated)	none
S=c1[nH]nc(-c2ccccc2Cl)o1	none
CC1(C)Cc2c(cnn2-c2ccc([N+](=O)[O-])cc2)-c2[nH]c3ccccc3c21	mcGAS MS inh 76.3
CCOc1cc(-c2[nH]c(=S)[nH]c(=O)c2C#N)ccc1O	mcGAS MS inh 99.5
COc1cccc(CN2CCC(NC(=O)c3ncn(Cc4ccc(Cl)cc4)c3C)C2)c1 (configuration not stated)	none
COC(=O)c1c(N)sc2c1CCC2	none
Nc1nc2ncc(CNc3ccc(C(=O)N[C@@H](CCC(=O)O)C(=O)O)cc3)nc2c(=O)[nH]1	mcGAS MS inh 82!
Cc1c2cccn2cc[n+]1CC(=O)c1ccccc1	none
Cc1cc(C)n(C)c(=O)c1C(=O)N(Cc1ccccn1)CC1CCCO1 (configuration not stated)	none
CC(C)Cc1noc(CN(C)S(=O)(=O)NCc2ccccc2)n1	none
Nc1c(-c2ccccc2)cnn1-c1ccc([N+](=O)[O-])cc1	none
CCNC(=O)C1(C)CCN1CCC(=O)c1ccc(Br)cc1 (configuration not stated)	none
N#Cc1ccccc1NC(=O)c1n[nH]c([N+](=O)[O-])c1Br	mcGAS MS inh 70
CSc1ccccc1C(=O)NCc1ccc2c(c1)OCCO2	none
COC1CCN(CC(=O)NCC(=O)c2cccs2)CC1	none
CCCC1CCN(Cc2cn(C3CCN(S(=O)(=O)CC)CC3)nn2)C1 (configuration not stated)	none
CN(C)C(=O)CN1CCC2(CCCO2)CCC1=O (configuration not stated)	none
CCOCCOC(=O)C1=C(C)N(CC)C(=O)NC1c1ccc([N+](=O)[O-])cc1 (configuration not stated)	mcGAS MS inh 98.2
COc1cccc(N=C2SC(C(=O)Nc3ccc(C)c(Cl)c3)CC(=O)N2C)c1 (configuration not stated)	none
COc1cc(/C=c2\sc3nc4cc(Br)cnc4n3c2=O)ccc1O	mcGAS MS inh 71.5
Cn1c(-c2ccc(CN3CCn4cncc4C3)o2)nc2ccccc21	none
Cc1ccc[n+](CC(=O)c2ccc(-c3ccccc3)cc2)c1C	none
NC(=O)COc1ccc(C(=O)NNC(=O)CN2c3cccc4cccc(c34)S2(=O)=O)cc1	none
CCCOC(=O)C1=C(C)N(C)C(=O)NC1c1ccc([N+](=O)[O-])cc1 (configuration not stated)	none
O=S(=O)(NCc1cn2ccsc2n1)c1ccc(Cl)cc1	none
COC(=O)c1c(N)sc2c1CCCC2	none
O=C(CSc1nnc(CNC(=O)c2cc(Cl)ccc2Cl)n1-c1ccccc1)Nc1ccccc1C(F)(F)F	none
CC(C)(C)C(=O)COC(=O)Cc1ccc(Br)cc1	none
N#Cc1cc2[nH]c3ccccc3c2n(-c2ccc([N+](=O)[O-])cc2)c1=N	none
S=c1[nH]nc(-c2sc3ccccc3c2Cl)o1	mcGAS MS inh 91.8
COc1cc(C(=O)NCc2cccn2C)cc(Cl)c1OC	none
COc1cc(CN(C)C(=O)c2cc(N3CCSCC3)nc3ccccc23)cc(OC)c1OC	none
COc1cc(-c2cccc(C(=O)O)c2)ccc1NC(C)=O	none
CCn1c(=O)c(C(=O)O)nn(-c2cccc(C)c2)c1=O	none
CC(O)CN1CCN(C(=O)c2cc(Cl)c(Cl)n2C)CC1 (configuration not stated)	none
Cc1nc(C)n(CC2CN(C(=O)C3CCCN(C(=O)C(C)C)C3)CCO2)n1 (configuration not stated)	none
N#Cc1ccccc1NC(=O)c1c(-c2ccccc2)c(-c2ccccc2)n[nH]c1=O	none
O=C(c1cc2ccccc2[nH]1)N1CCCC(c2nnc3ccccn23)C1 (configuration not stated)	none
CC(C)C(C)NC(=O)c1ccc2c(c1)S(=O)(=O)Nc1ncnn1-2 (configuration not stated)	none
